Screening data: PubChem BioAssay, National Center for Advancing Translational Sciences (NCATS)
Sm TGR block: S. mansoni TGR enzyme inhibition; hit rate 3% among 360,000; Q962Y6; Potency, µM (series often up to 114 µM), usual class: inhibitors; purified TGR, DTNB reduction, TNB absorbance 405 nm; AID 485364; note: nearly all actives have a fitted effect of over 60% in size
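Kinetic colorimetric format: TGR-catalysed, NADPH-driven DTNB reduction monitored via TNB absorbance. Enzyme dispensed at 20 nM; compound exposure 15 min at room temperature before reaction start.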
HCMV antiviral: inhibitors of human cytomegalovirus. hit rate 4.5% among 410,000. activity change, negative = inhibition, % at 57.5 µM. HFF cells, HCMV-luciferase reporter, 72 h; hits give low values; in the data active = activity change below about -60%; inconclusive = no clear call, values can overlap the other calls; inactive = above about -39%
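HFF cells seeded 16 h at 37C, treated with compounds, infected with luciferase-reporter HCMV at MOI 1 PFU/cell; luciferase read at 72 h post infection, normalized to buffer-only and Salinomycin controls.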
HCV inh: inhibitors of hepatitis C virus infection. Huh7.5.1 HCVcc-Cre infection, luciferase reporter, 44 h. Potency, µM (top dose mostly 41.8 µM), hits mostly inhibitors. hit rate 3.4% among 340,000. AID 651820
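Compounds are dispensed onto cells plated 4 h earlier at 1,000 per well, with HCVcc-Cre virus (about 0.5 moi) added next. Following 44 h of culture, luminescent signal is measured for 15 sec after 15 min with substrate at room temperature.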
Vaccinia Venus: inhibitors of vaccinia virus (Venus reporter); hit rate 0.46% among 330,000; AID 720580; Potency, µM (highest dose often 36.5 µM), hits mostly inhibitors; Vaccinia virus Venus reporter expression, fluorescence; calls by dose curve; tested in A549 cells; note: nearly all actives have a fitted effect of over 30% in size
Vaccinia mCherry: inhibitors of vaccinia virus infection (mCherry reporter signal). Vaccinia virus mCherry reporter infection, fluorescence. Potency, µM (series often up to 36.5 µM), most hits filed as inhibitors. hit rate 0.63% among 310,000. AID 720579; calls by dose curve; tested in A549 cells; note: nearly all actives have a fitted effect of over 35% in size
FMDV antiviral: foot and mouth disease virus antiviral activity | FMDV antiviral cell-based qHTS | Potency, µM (highest dose often 57.9 µM), usual class: inhibitors | hit rate 1.2% among 410,000 | AID 1159524; calls by dose curve; tested in HEK293T cells; note: read-out not given here; nearly all actives have a fitted effect of over 45% in size
A number is an active result; - = inactive; ? = inconclusive; . = not tested or not shown; ! = a repeat was not active. Most compounds without a hit are left out; they make up all but 9.3% or so of the library. Unless noted, calls come from the whole dose curve; as a rule, active = well fitted curve in the direction sought with a large enough effect; inconclusive = small, poorly fitted or top-dose-only effect, or another doubt; inactive = no such curve, though single readings can be large; an effect the other way counts as inactive or inconclusive.

SMILES	Sm TGR block	HCMV antiviral	HCV inh	Vaccinia Venus	Vaccinia mCherry	FMDV antiviral
COc1ccc(OC)c(C2=Nn3c(nnc3-c3cccc(OC(C)C)c3)SC2)c1	-	-	10µM	.	.	-
COc1ccc(S(=O)Cc2ccc(C(=O)NCc3cccc(OC)c3)o2)cc1 (centres undefined)	25.1µM	-	-	.	.	-
O=C(/C=C/c1ccc(O)c(O)c1)O[C@@H]1C[C@](O)(C(=O)O)C[C@@H](O)[C@H]1O	-	-60.2!	?	-	-	-
CN(c1ccccc1)c1ccc(/C=C/[N+](=O)[O-])cc1	-	-98.7	?	-	-	15.8µM
OC1(c2cccc(C(F)(F)F)c2)CCN(c2ncnc3c2[nH]c2ccccc23)CC1	-	-	?	?	?	28µM
COc1ccc(/[N+]([O-])=C/c2ccoc2)cc1	5.01µM	-	-	-	-	-
COc1ccc(C(=O)C(CN2CCOCC2)c2ccccc2)cc1F (centres undefined)	-	-105	?	13µM	10µM	?
COCCn1c(N)c(C#N)c2nc3ccccc3nc21	-	-	-	.	.	-
CCOC(=O)/C(=C/C=C1\Sc2cc(C)c(C)cc2N1CC)C(C)=O	44.7µM	-69.5	11.2µM	-	-	?
CCCCCCSc1ccc(-c2nc3ccc(C)cn3c2NCc2ccccc2)cc1OC	-	-	-	-	?	-
CCOc1ccc(C(CC(=O)O)NC(=O)C2c3ccccc3Oc3ccccc32)cc1 (centres undefined)	-	-	-	.	.	-
CCCCNC(=O)Nc1nnc(C(C)(C)C)s1	-	-	-	-	-	-
CCCS(=O)(=O)NC(=O)C1(C)CCCN(C(=O)c2cc(-c3ccccc3)cs2)C1 (centres undefined)	.	-	.	-	-	-
O=C(CN1C(=O)CSCC1=O)Nc1ccc2c(c1)OCO2	-	-	-	.	.	-
COc1cccc(CN2CCN(C3CCN(c4cccc(C)c4C)CC3)CC2CCO)c1 (centres undefined)	?	-	11µM	.	.	?
Cc1ccc2[nH]c(=O)c(CN(CCCN3CCOCC3)C(=O)NC3CCCCC3)cc2c1	100µM	-	-	.	.	-
O=C(CSc1cccc[n+]1[O-])Nc1ccc2c(c1)OCCO2	-	-	-	-	-	-
COc1ccc(NC(=O)c2cccnc2Sc2ccccc2)c(OC)c1	-	-	-	-	-	-
COc1ccc(NC(=O)NCc2ccccc2F)cc1OC	-	-	-	.	.	-
CCOC(=O)N1CCC(N2CCN(Cc3ccc(C)o3)C(CCO)C2)CC1 (centres undefined)	-	-	-	-	-	-
COc1cc(C(C)=O)ccc1OCC(=O)Nc1ccc(C)c(S(=O)(=O)N2CCCCCC2)c1	-	-	3.98µM	.	.	?
OCc1ccc(O)c2ncccc12	22µM	-98	11µM	?	.	-
CCNc1nc(N)nc(-c2cc(Cl)ccc2O)n1	-	.	?	10µM	10µM	-
CC1(C)CC(=O)c2sc(NS(=O)(=O)c3ccccc3)nc2C1	.	-	-	-	-	-
CC1CCC(C(C)C)C(OC(=O)C[n+]2cc(-c3ccc(Cl)cc3)n3c2CCC3)C1 (centres undefined)	-	?	-	-	-	-
SMILES	Sm TGR block	HCMV antiviral	HCV inh	Vaccinia Venus	Vaccinia mCherry	FMDV antiviral
COc1ccccc1OCCCCCc1c(C)n[nH]c1C	-	-61.4	?	.	.	?
CCOc1cc(C2CC(=O)N3CN(C4CCCCC4)CSC3=C2C#N)ccc1O (centres undefined)	10µM	-	?	-	-	-
O=C(CSC1=NS(=O)(=O)c2cc(F)ccc2N1)NCc1ccccc1Cl	-	-	-	-	-	-
Nc1nc(NCc2ccccc2)nc(NCc2ccccc2)c1[N+](=O)[O-]	-	?	-	-	-	-
CCOc1cc(/C=C/c2ccc3cccc([N+](=O)[O-])c3n2)cc(Cl)c1O	-	?	?	?	-	-
CCC(=O)Nc1nnc(-c2ccncc2)s1	-	-	-	.	.	-
O=C(C1=NN[C@@H]2C(=O)N(c3cccc(C(F)(F)F)c3)C(=O)[C@H]12)C(c1ccccc1)c1ccccc1	-	-	-	-	-	-
O=[N+]([O-])c1cc(-c2ccccc2)cc([N+](=O)[O-])c1O	.	-86.8	-	-	-	?
CN(Cc1ccccc1)C(=O)COC(=O)c1ccc(Br)o1	.	-	-	-	-	-
CC1(C)SC(=Nc2ccccc2)N(S(=O)(=O)c2ccccc2)C1=O	-	-	-	-	-	-
N#Cc1ccccc1OCC(=O)Nc1nc(-c2ccccn2)cs1	.	-	.	?	?	-
